# In PubChem BioAssay (Tox21):
# Records with an inconclusive call do not appear. Activity calls are given as the source filed them. Calls come from the whole dose curve; as a rule, active = well fitted inhibition curve with a large enough effect in the repeat runs; inconclusive = weak or mixed curves, or effect the other way; inactive = no such curve, though single readings can be large or run the other way.
# Target: Nuclear receptor ROR-gamma (Homo sapiens) (UniProt P51449)
# Experiment: qHTS assay to identify small molecule antagonists of the retinoid-related orphan receptor gamma (ROR-gamma) signaling pathway (AID 1159521; note: nearly all actives have a fitted effect of over 50% in size; for activity change, negative = inhibition: top concentration of the series differs between compounds)
# Conditions: Tet-on RORgamma CHO cells, RORE-luciferase, 16 h; series mostly up to 92.4 µM; activity change, negative = inhibition: at the top concentration
# Source text: U.S. Tox21 Program National Center for Advancing Translational Sciences [NCATS] NIH Chemical Genomics Center [NCGC] U.S. Environmental Protection Agency [EPA] National Institutes of Environmental Health Sciences [NIEHS] National Toxicology Program [NTP] U.S. Food and Drug Administration [FDA] Tox21 Assay Overview: Nuclear steroid hormone receptors are involved in many biological processes including inflammatory responses, cell proliferation, and apoptosis. Environmental factors or compounds disrupting these nuclear receptor pathways and gene expression may promote susceptibility to immunotoxicants and autoimmune diseases. One important group of these expression factors are the retinoid-related orphan receptors. To assess compounds that may interfere with the retinoid-related orphan receptor gamma (ROR-gamma) transcription factor, a cell-based luciferase assay was used. The CHO cell-based assay utilizes a TET-inducible ROR expression factor and ROR response element-LUC reporter gene. Reporter gene activity was induced using Doxycycline Hyclate and measured after 16 hr incubation. Tet-on ROR gamma CHO cells were used to screen against the Tox21 10K compound library for ROR gamma antagonists by quantification of decreased reporter gene activity in terms of decreased luminescence.
# Tox21 Assay Protocol Summary: Tet-on ROR gamma CHO cells were dispensed at 1,000 cells in 4 uL of culture medium per well into white wall/solid bottom 1536-well plates using a Multidrop Combi (Thermo Scientific, Waltham, MA) dispenser. Following incubation at 37 C and 5% CO2 for 4 hr, 23 nL of compounds dissolved in DMSO, positive controls or DMSO only were transferred by a Pintool station (Kalypsys, San Diego, CA) and after 2 hr incubation at 37 C, one ul of 1 uM (final concentration) of Doxycycline Hyclate was added to all the wells by using a Flying Reagent Dispenser (FRD) (Aurora Discovery, San Diego, CA). After 16 hr incubation at 37 C and 5% CO2, 5 uL of ONE-Glo reagent (Promega Corporation, Madison, WI) was added to each assay plate using FRD. After 30 min incubation at room temperature, luminescence was quantified on a ViewLux plate reader (Perkin Elmer, Waltham, MA).
# % is set by controls: 0 for no effect and ±100 for the full control effect; potency is the fitted concentration of half-maximal effect.
SMILES,"activity change, negative = inhibition",Potency
CC1=NS(=O)(=O)c2cc(Cl)ccc2N1,24.4% [at 42.5 µM] (inactive),–
CN1[C@@H]2CC[C@H]1CC(OC(=O)C(O)c1ccccc1)C2 (stereo not given in full),2.51% [at 42.5 µM] (inactive),–
Nc1ccncc1N,-1.33% [at 42.5 µM] (inactive),–
CCC(=O)OCc1ccccc1,20.9% (inactive),–
CCOCC(C)O (stereo not given),7.35% (inactive),–
CC(=O)N[C@H]1[C@H]([C@H](O)[C@H](O)CO)OC(C(=O)O)=C[C@@H]1N=C(N)N,20.2% [at 42.5 µM] (inactive),–
Cc1ccc(C(=O)Nc2ccc(S(=O)(=O)O)c3cc(S(=O)(=O)O)cc(S(=O)(=O)O)c23)cc1NC(=O)c1cccc(NC(=O)Nc2cccc(C(=O)Nc3cc(C(=O)Nc4ccc(S(=O)(=O)O)c5cc(S(=O)(=O)O)cc(S(=O)(=O)O)c45)ccc3C)c2)c1,18.5% [at 42.5 µM] (inactive),–
CCC(C(=O)NC(=O)NC(C)=O)c1ccccc1 (stereo not given),-7.05% [at 42.5 µM] (inactive),–
[O-][n+]1cccc(CO)c1,12.1% [at 42.5 µM] (inactive),–
Cc1ccc(C(=O)c2ccccc2)cc1,14.8% (inactive),–
O=C1CCCCCCCCCCCCCCO1,5.16% (inactive),–
CC(=O)C1CCCCC1=O (stereo not given),-9.9% (inactive),–
COCCOC[C@H](CC1(C(=O)NC2CCC(C(=O)O)CC2)CCCC1)C(=O)Oc1ccc2c(c1)CCC2 (stereo not given in full),-6.81% (inactive),–
CCCCCCCCCCOc1cc2c(=O)c(C(=O)OCC)c[nH]c2cc1OCC,36.6% [at 8.39 µM] (inactive),–
N[C@@H](CCC(=O)O)C(=O)O,0.26% (inactive),–
O=[N+]([O-])c1ccc(/C=N\O)o1,-0.146% [at 42.5 µM] (inactive),–
CC(C)c1ccc2ncccc2c1,-7.53% (inactive),–
CO[Si](C)(OC)c1ccccc1,1.65% (inactive),–
COC(=O)C1=C(C)NC(C)=C(C(=O)OC(C)C)C1c1cccc2nonc12 (stereo not given),62.8% [at 42.5 µM] (inactive),–
C[N+](C)(CCOc1ccccc1)Cc1cccs1,-16.3% [at 42.5 µM] (inactive),–

SMILES,"activity change, negative = inhibition",Potency
COc1c(N2CCNC(C)C2)c(F)cc2c(=O)c(C(=O)O)cn(C3CC3)c12 (stereo not given),53.7% [at 42.5 µM] (inactive),–
Cc1ccc(-c2ccccc2C#N)cc1,-11.5% [at 42.5 µM] (inactive),–
CCCCCCCCCC[N+](C)(C)[O-],-15.8% (inactive),–
CCN(C=O)CC,14.4% (inactive),–
CC(=O)c1ccc2ccccc2c1,22.8% (inactive),–
Cc1cc(C)c(N=Nc2c(O)c(S(=O)(=O)O)cc3cc(S(=O)(=O)O)ccc23)cc1C,-3.58% [at 8.39 µM] (inactive),–
CN1CCN(c2cc3c(nn2)Oc2ccccc2N3C)CC1,55.1% [at 19 µM] (inactive),–
CCN1CCOCC1,10.2% (inactive),–
CCCCCC(C)N (stereo not given),6.69% [at 42.5 µM] (inactive),–
CC(=O)c1cnccn1,21.2% (inactive),–
Cc1nc2ccc(CN(C)c3ccc(C(=O)N[C@@H](CCC(=O)O)C(=O)O)s3)cc2c(=O)[nH]1,23.3% [at 42.5 µM] (inactive),–
Nc1ccn([C@@H]2O[C@H](CO)[C@@H](O)C2O)c(=O)n1 (stereo not given in full),–,7.7 µM (active)
O=[N+]([O-])c1cncn1CCN1CCOCC1,30.9% [at 42.5 µM] (inactive),–
CCCCCCCCCCCCCCCCCCO,14.7% [at 42.5 µM] (inactive),–
CN(C)C(=O)Oc1ccc[n+](C)c1,19.6% [at 42.5 µM] (inactive),–
CC[N+](CC)(CC(=O)Nc1c(C)cccc1C)Cc1ccccc1 (tested in a mixture with another compound),-6.98% [at 42.5 µM] (inactive),–
Clc1cc(Cl)cc(Cl)c1,13.8% (inactive),–
CC(C)(C)C(=O)Oc1ccc(S(=O)(=O)Nc2ccccc2C(=O)NCC(=O)O)cc1,3.3% [at 42.5 µM] (inactive),–
C=C(C)C(=O)OCCOCCOCCOCCOC(=O)C(=C)C,-2.94% (inactive),–
COCCOCC(OC)OC,-9.39% [at 42.5 µM] (inactive),–
